Records with an inconclusive call do not appear. Unmarked numbers belong to inactive results. Activity calls are given as the source filed them. Calls follow the shape of the dose curve; as a rule, active = well fitted cell-killing curve with a large enough effect in the repeat runs; inconclusive = weak or mixed curves; inactive = flat fitted curve, though single readings scatter.
Assay: qHTS assay for small molecule agonists of the antioxidant response element (ARE) signaling pathway measured by Nrf2-dependant transcriptional activity - cell viability counter screen (AID 720653)
Conditions: ARE-bla HepG2 viability, CellTiter-Glo ATP luminescence, 16 h; max response: active compounds read low
Procedure, shortened: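 ARE-bla HepG2 cells treated with compounds for 16 h at 37C; this counter screen measures viability as intracellular ATP by CellTiter-Glo luminescence after 30 min at room temperature.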
% is scaled to controls: 0 for no effect and ±100 for the full control effect; potency is read from the fitted curve at half-maximal effect.

Structure (SMILES) | max response | Potency
Fc1ccc(Oc2ccnc3cc(Cl)cc(Cl)c23)cc1 | -31.6% | 
COC(=O)N(OC)c1ccccc1COc1ccn(-c2ccc(Cl)cc2)n1 | -16.5% | 
CC[C@H]1CCCC(O[C@H]2CC[C@H](N(C)C)[C@@H](C)O2)[C@@H](C)C(=O)C2=C[C@@H]3[C@@H](C=C[C@@H]4C[C@@H](O[C@@H]5O[C@@H](C)[C@H](OC)[C@@H](OC)[C@H]5OC)C[C@@H]34)[C@@H]2CC(=O)O1 (stereo not given in full) | 3.99% | 
O=C(O)[C@@H]1[C@H](C(=O)O)[C@@]2(Cl)C(Cl)=C(Cl)[C@]1(Cl)C2(Cl)Cl | -22.8% | 
CCCCCCCCCCCCN(C)C | -0.69% | 
CCOP(=S)(OCC)SCn1nnc2ccccc2c1=O | -19.9% | 
CC(c1ccc(O)cc1)(c1ccc(O)cc1)c1ccc(O)cc1 | -3.26% | 
CC(C)N(C(=O)SCC(Cl)=C(Cl)Cl)C(C)C | 15.1% | 
CCC[CH2][Sn]1([CH2]CCC)[O]C(=O)C=CC(=O)[O]1 |  | 44.7 µM (active)
O=P(Oc1ccccc1)(Oc1ccccc1)Oc1ccccc1 | -2.38% | 
